# Reference: PubChem BioAssay (NCI)
# This is part of a sample that, as a whole, favours compounds with a hit. Of some 79,000 tested, about 15% had one in any assay. Unmarked numbers belong to inactive results. The source made the active and inactive calls. Cut-off read from the data, not from the text of the source: active = growth inhibition above about 70%; inactive = the rest.
# Legend:
# [1] = NCI Yeast Anticancer Drug Screen. Data for the rad50 strain (AID 155);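 note: 0% = growth of vehicle-only cultures of the same strain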; details: S. cerevisiae rad50 strain growth inhibition; at 50.0 µM; hits give high values
# How it was run: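 Genetically altered yeast (DNA repair pathway); compound treatment; growth inhibition vs vehicle ctrl.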
# [2] = NCI Yeast Anticancer Drug Screen. Data for the mec2-1 strain (AID 157); details: S. cerevisiae mec2-1 strain, at 50.0 µM, hits give high values
# How it was run: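 Growth inhibition is read against vehicle-treated controls after compound exposure of the mec2-1 yeast strain, which is defective in DNA damage repair or cell cycle control.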
# [3] = NCI Yeast Anticancer Drug Screen. Data for the sgs1 mgt1 strain (AID 161);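 note: 0% = growth of cultures given vehicle only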; details: S. cerevisiae sgs1 mgt1 strain, at 50.0 µM, hits give high values
# How it was run: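 Percent growth inhibition was derived by comparing compound-exposed mutant yeast with vehicle-exposed cultures. The strain carries alterations in DNA damage repair.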
# [4] = NCI Yeast Anticancer Drug Screen. Data for the cln2 rad14 strain (AID 165);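 note: 0% = growth equal to vehicle treated cultures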; details: S. cerevisiae cln2 rad14 strain, at 50.0 µM, hits give high values
# How it was run: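 Growth inhibition, relative to vehicle-treated controls, is the read-out. The test organism is a yeast strain with defined genetic alterations, cln2 rad14.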
# [5] = NCI Yeast Anticancer Drug Screen. Data for the bub3 strain (AID 167); details: S. cerevisiae bub3 mutant strain, at 50.0 µM, hits give high values
# How it was run: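 Yeast carrying a defined mutation is treated with each compound, and growth is compared with that of vehicle-exposed cells to give inhibition.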
# [6] = NCI Yeast Anticancer Drug Screen. Data for the mlh1 rad18 strain (AID 175); details: S. cerevisiae mlh1 rad18 strain growth inhibition; at 50.0 µM; hits give high values
# How it was run: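 Cells of a genetically altered yeast strain, deficient in DNA damage repair, were treated with compound. Their growth was then compared with that of vehicle-treated cultures to give inhibition.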
SMILES,growth inhibition [1] [%],growth inhibition [2] [%],growth inhibition [3] [%],growth inhibition [4] [%],growth inhibition [5],growth inhibition [6] [%]
O=C(O)c1cc(=O)c2cc3c(cc2o1)OCc1ccccc1-3,13.8,-6.15,2.1,19.4,-6.5%,3.55
CC(=O)OCC1OC(n2cnc3c(Cl)nc(Cl)nc32)CC1OC(C)=O (centres undefined),37.3,20.9,24.4,30.4,5.2%,34.9
CCN(CC)CCCNc1nc2ccccc2c2c1ncn2CC(C)C,-51,5.4,-20.8,27.1,13.2%,6.35
[N-]=[N+]=NC1CC(n2cc(Cc3ccccc3)c(N)nc2=O)OC1CO (centres undefined),-0.1,-10.6,11.4,2.95,2.9%,-7.05
Cc1nnc(N/N=C/c2ccccc2)n1/N=C\c1ccccc1,8.05,17.1,-5.8,10.2,4.85%,-25.4
COc1cc(C(NC(N)=O)c2cc3c(cc2O)OCO3)cc(OC)c1O (centres undefined),-1.4,0.45,-12.2,-20.9,12.4%,4.05
N#CCc1c(Cl)ccc(Cl)c1Cl,37,45.6,44.6,3.9,58.8%,39.5
CCOCC1OCCCO1,-13.5,12.4,1.6,-9.85,-10%,7.15
NC(=O)C1(c2cccs2)CCCC1,4.9,3.4,6.5,-26.1,-12.3%,26.2
Cc1n[nH]c(=O)n1N1C(=O)c2ccccc2C1=O,-1.25,-10.1,-25.7,-3.45,-19.6%,-26.6
Cc1ccccc1OCC(O)COC(=O)CCS(=O)(=O)O (centres undefined),-25.1,-7,-7.85,8.1,37.2%,-6.3
O=S(=O)(/N=C1C=C/C(=N\S(=O)(=O)c2ccccc2)C2C/1C2(c1ccccc1)c1ccccc1)c1ccccc1 (centres undefined),39.7,17.6,29.8,-30.6,1.75%,13.7
C[C@]12CC[C@@H]3c4cc(OCC(F)(F)F)c(O)cc4/C(=N/O)C[C@H]3[C@@H]1CC[C@@H]2O,-0.75,-4.55,4.65,17.6,12.8%,13.2
CC1(C)CNCC2(C)OCCCOC3(C)CNCC(C)(C)NC(=O)C(C)(CNCC(C)(C)NC3=O)OCCCOC(C)(CNCC(C)(C)NC2=O)C(=O)N1,-22.6,-21.1,-24.4,16.1,-3.05%,-21.7
CCN(CC)CCCC(C)Nc1c2ccccc2nc2cc(Cl)cc(Cl)c12 (centres undefined),17.6,4.15,3.1,10.9,9.6%,26.8
O=C(O)C/C(=C\c1ccccc1)C(=O)O,-3.15,-25.9,-17.4,4,-24.2%,-30.9
COc1cc(NCCCCCNC(C)C)c2ncccc2c1OC,-15.1,-9.9,-1.95,-11.3,9.05%,-3.1
CCCCCN(CCCCC)c1ccc(/C=C/c2ccnc3ccccc23)cc1,1.6,7.05,22.9,-15.7,-10.2%,14.6
O=NC(C[N+](=O)[O-])c1ccccc1 (centres undefined),4.6,-21.9,2.7,-40.7,6.55%,-24.4
C=C(Br)CN=CN(C)C,23.6,1.35,10.9,1.35,-10.1%,23.1

SMILES,growth inhibition [1] [%],growth inhibition [2] [%],growth inhibition [3] [%],growth inhibition [4] [%],growth inhibition [5],growth inhibition [6] [%]
CC(C)OC1(c2ccccc2)c2cccc3cccc(c23)C1(O)c1ccccc1 (centres undefined),18.2,-3.6,22.8,7.7,3.35%,6.75
CC1C(C)C1(c1ccccc1)C(C)(C)O (centres undefined),8.55,1.1,1.3,16.9,-24.1%,-3.45
c1ccc(C2CCN3c4ccc5ccccc5c4NCC23)cc1 (centres undefined),36,68,45.6,14.5,88.8% (active),67.3
COC(c1ccccc1)c1ccccc1,-21.1,4.9,29.5,-16.4,1.75%,-8
O=C(Oc1ccc(-c2ccccc2)cc1)c1cccc([N+](=O)[O-])c1,-10.1,-4.5,7.1,-11.4,27.5%,0.2
C1CCC(NCSC2=NCCS2)CC1,36.5,-4.7,0.05,-29.8,7.95%,1.9
CCc1n[nH]c(=O)n1N1C(=O)CCC1=O,4.25,18.4,-11.7,5.4,-23.8%,23.2
CN1C(c2ccccc2)NC(=O)C12CCN(CCCC(=O)c1ccccc1)CC2 (centres undefined),63.5,39.7,53.2,19.5,17.9%,45.2
Clc1ccc(C2NC(c3ccc(Cl)cc3)NC(c3ccc(Cl)cc3)N2)cc1 (centres undefined),28.4,14,35.5,-5.4,8.75%,-2
CCC(/C=C\C(C)C1CCC2C3CC=C4CC(OC)CCC4(C)C3CCC12C)C(C)C (centres undefined),25.2,5.1,-3.4,20.6,-3.5%,9.05
CN(CCSSCCN(C)/N=C/c1ccccc1)/N=C/c1ccccc1,-30.6,-10,-26.7,-27.6,-10.7%,-17.1
Cc1cccc(NCc2ccccc2)c1,32.5,5.95,19.4,-22.1,29.6%,24.9
O=C1CCSSCCC(=O)NCCCN1,1,-5.3,-24.4,15.2,-24.1%,-6.3
CC1=NOC(=O)/C1=C/c1ccccc1C,51.2,2.55,27.9,8.15,17.4%,36.9
CC1(C)O[C@@H]2[C@@H](COC(=O)c3ccccc3)C[C@@H](C#N)[C@@H]2O1,4.05,-0.85,-25.6,24.9,38.9%,-11.2
Cc1ccc(NC(=O)OCC(F)(F)C(F)(F)C(F)(F)F)c(NC(=O)OCC(F)(F)C(F)(F)C(F)(F)F)c1,-9.15,-12.1,-8.6,-33.6,-4.05%,12.8
COc1ccc(C2=C(C#N)C(=C(C#N)C#N)NC(N)=C2C#N)cc1,-11.1,-1.25,-21.8,-4.75,-19.4%,-17.4
COc1ccc(CCC(O)c2ccccc2)cc1 (centres undefined),25.7,20.4,3.65,16.1,19.3%,16.1
Cc1nc2ccccc2nc1CC(=O)c1ccccc1,43.3,15.3,48,18.5,54.4%,43.5
